High-throughput results (PubChem)
Hits are enriched below; roughly 18% of the tested compounds scored in any of these assays.
TDP1 cell noCPT: qHTS for Inhibitors of human tyrosyl-DNA phosphodiesterase 1 (TDP1): qHTS in cells in absence of CPT | DT40 Tdp1-/- hTDP1 cells, no CPT, ATP luminescence, 48 h | Potency, µM (highest dose often 46.2 µM), for inactives: at the highest dose activity change, negative = growth inhibition, actives largely listed as inhibitors | 420,000 compounds, 15% hits | AID 686978, 2013; note: potency is the fitted concentration of half-maximal effect; nearly all actives have a fitted effect of over 55% in size
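No-CPT arm: Tdp1-/-;hTDP1 DT40 cells (400/well) plus compounds, incubated ≥48 hr at 37 °C. Readout CellTiter-Glo luminescence.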
TDP1 block: qHTS Assay for Inhibitors of Tyrosyl-DNA Phosphodiesterase (TDP1); recombinant TDP1, AlphaScreen DNA substrate cleavage; Tyrosyl-DNA phosphodiesterase 1 (Homo sapiens), Q9NUW8; AID 485290, 2010; 350,000 compounds, 0.28% hits; Potency, µM (titrated, usually from 130 µM), without a hit: at the top dose activity change, negative = inhibition, usual class: inhibitors; note: potency is the fitted concentration of half-maximal effect; nearly all actives have a fitted effect of over 40% in size
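Tdp1 1 nM final; 15 min RT w/ cpd; substrate 15 nM, 5 min; beads 10 ug/ml, 10 min; AlphaScreen read. Neg ctrl: no enzyme.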
IL1B secr inh: qHTS for Inhibitors of Inflammasome Signaling: IL-1-beta AlphaLISA Primary Screen; THP-1 LPS/ATP IL-1B secretion, AlphaLISA, 16 h; hits give low values; AID 743279, 2014; 360,000 compounds, 4.7% hits; activity change, % at 57.5 µM; in the data active = activity change below about -50%; inconclusive = mostly about -30% to -49%
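Secreted IL-1B measured by AlphaLISA bead assay after 16 h compound exposure of THP-1 cells; compounds (final up to 57.5 uM) added 1 h before LPS (250 ng/mL) and ATP (1.25 mM) stimulation; lower signal means less secretion.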
TDP1 cell CPT: qHTS for Inhibitors of human tyrosyl-DNA phosphodiesterase 1 (TDP1): qHTS in cells in presence of CPT; Potency, µM (top dose mostly 46.2 µM), without a hit: at the top dose activity change, negative = growth inhibition, hits mostly inhibitors; chicken DT40 Tdp1-/-;hTDP1 cells + 20 nM CPT, ATP luminescence, 48 h; 420,000 compounds, 12% hits; note: potency is the fitted concentration of half-maximal effect; nearly all actives have a fitted effect of over 55% in size
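Chicken DT40 Tdp1-/- cells stably complemented with human TDP1 were seeded at 400 cells/well in medium containing 20 nM camptothecin, exposed to pin-transferred compounds, and grown at 37 °C for at least 48 hr. Viability was read as ATP luminescence.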
Six1-Eya2 inh: qHTS Assay for Inhibitors of the Six1/Eya2 Interaction; Homeobox protein SIX1 (Homo sapiens) + Protein phosphatase EYA2 (Homo sapiens), …; AlphaScreen GST-Six1/His-Eya2 binding, biochemical; hits give low values; activity change, % (no concentration beside the values); 360,000 compounds, 0.56% hits; AID 651725, 2012; in the data active = activity change below about -65%; inconclusive = mostly about -30% to -63%
Target sequence (O00167 whole entry, looked up): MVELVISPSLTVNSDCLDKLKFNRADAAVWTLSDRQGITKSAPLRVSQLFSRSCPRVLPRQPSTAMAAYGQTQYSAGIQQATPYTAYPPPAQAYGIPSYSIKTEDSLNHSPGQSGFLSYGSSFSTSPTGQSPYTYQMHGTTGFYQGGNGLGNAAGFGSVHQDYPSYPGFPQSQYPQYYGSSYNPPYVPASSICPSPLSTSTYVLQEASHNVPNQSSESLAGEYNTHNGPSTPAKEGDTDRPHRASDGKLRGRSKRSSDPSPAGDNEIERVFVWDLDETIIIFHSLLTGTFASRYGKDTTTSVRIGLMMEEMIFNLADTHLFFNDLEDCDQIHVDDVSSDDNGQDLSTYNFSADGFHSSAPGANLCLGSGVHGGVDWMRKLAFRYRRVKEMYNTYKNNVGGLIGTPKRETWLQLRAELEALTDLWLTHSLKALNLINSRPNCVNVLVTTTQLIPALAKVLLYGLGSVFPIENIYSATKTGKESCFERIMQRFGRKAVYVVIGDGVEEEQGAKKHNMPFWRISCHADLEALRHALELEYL
Target sequence (Q15475 whole entry, looked up): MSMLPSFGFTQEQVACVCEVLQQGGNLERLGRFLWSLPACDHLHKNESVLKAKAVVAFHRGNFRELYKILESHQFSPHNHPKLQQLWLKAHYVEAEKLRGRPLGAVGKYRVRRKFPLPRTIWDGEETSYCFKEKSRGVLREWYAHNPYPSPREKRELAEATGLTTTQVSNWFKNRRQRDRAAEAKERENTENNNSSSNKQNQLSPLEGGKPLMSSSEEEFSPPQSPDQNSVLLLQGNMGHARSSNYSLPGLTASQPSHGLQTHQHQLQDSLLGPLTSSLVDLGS
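AlphaScreen luminescence read after one hour at 37 °C in darkness. Pin-transferred compounds met GST-Six1 and His-Eya2 protein (5X stock 250 nM/500 nM) plus glutathione donor and Ni-chelate acceptor beads (5X, 50 ug/mL).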
CtBP-E1A inh: qHTS Assay for Inhibitors of the CtBP/E1A Interaction; CtBP / adenovirus E1A interaction (AlphaScreen); AlphaScreen GST-E1A/His-CtBP binding, 1536-well; hits give low values; 340,000 compounds, 0.49% hits; activity change, % (no concentration beside the values); AID 651724, 2012; in the data active = activity change below about -65%; inconclusive = mostly about -30% to -63%
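GST-E1A and His-tagged CtBP (125 nM each as 5X stock) were preincubated with pin-transferred compound for 2 h at 37 °C in the dark, then glutathione donor and nickel acceptor beads were added for 1 h before AlphaScreen reading.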
An asterisk follows results filed as active; ? = inconclusive; nt = no result shown; [ ] = another dose, or the depositor's remark. Unless noted, calls come from the whole dose curve; as a rule, active = well fitted curve in the direction sought with a large enough effect; inconclusive = small, poorly fitted or top-dose-only effect, or another doubt; inactive = no such curve, though single readings can be large; an effect the other way counts as inactive or inconclusive. % is set by controls: 0 for no effect and ±100 for the full control effect.

SMILES	TDP1 cell noCPT	TDP1 block	IL1B secr inh	TDP1 cell CPT	Six1-Eya2 inh	CtBP-E1A inh
O=C1C(Cl)=C(N2CCCCC2)C(=O)C(Cl)=C1c1cnc(N2CCCCC2)s1	0.92µM*	-6%[56.1 µM]	-71*	0.92µM*	-8	-2
O=C(COC(=O)Cc1ccc(Cl)c(Cl)c1)Nc1ccc2[nH]c(=O)[nH]c2c1	-4%	5%	12	4%	-12	-1
CC1CCC(NC(=O)c2ccc(CS(=O)(=O)c3c(Cl)cccc3Cl)o2)CC1 (configuration not stated)	?	7%	nt	15µM*	nt	nt
CN(C)c1ccc(/C=C(\NC(=O)c2ccccc2)C(=O)NCc2cccnc2)cc1	-23%	2%[0.0935 µM]	7	-5%	-4	0
Cc1ccc(C)n1-c1cc(S(=O)(=O)N2CCOCC2)ccc1N1CCCC1	26µM*	4%	-11	21µM*	-2	3
CCN1CCOC(=O)C1CC(=O)Nc1ccc(Br)cc1 (configuration not stated)	?	-3%	nt	23µM*	nt	nt
Cc1cccn2c(=O)c(/C=C(\C#N)C(=O)NC3CCS(=O)(=O)C3)c(Oc3ccccc3Cl)nc12 (configuration not stated)	21µM*	5%	14	?	-11	-21
O=C(Nc1cccc(-c2csc(Nc3ccc(Cl)cc3)n2)c1)c1cc([N+](=O)[O-])cc(C(F)(F)F)c1	18µM*	7%	-27	18µM*	-13	-6
CCOC(=O)N1CCc2c(sc3c2c(=O)n(-c2ccc(CC)cc2)c(=O)n3Cc2cccc(OC)c2)C1	?	4%	nt	13µM*	nt	nt
COc1ccc(S(=O)(=O)N2Cc3ccccc3CC2C(=O)Nc2cccc(C)c2)cc1OC (configuration not stated)	9.2µM*	-2%	nt	?	nt	nt
COc1ccc(NC(=O)CCN2C(=O)[C@@H]3[C@H](C2=O)[C@H]2C=C[C@@H]3C2)cc1	-15%	6%	-18	?	5	1
Cc1ccc(C2(C)NC(=O)N(CC(=O)N3CCN(S(=O)(=O)c4cccs4)CC3)C2=O)cc1 (configuration not stated)	-26%	1%	14	-16%	8	-10
CCOC(=O)c1ccc(NC(=O)c2ccc(OC(C)C)c(OC)c2)cc1	?	5%	-19	?	-14	2
COc1ccc(/C=N/Nc2c(Cl)cc(Cl)cc2Cl)cc1CN1CCOCC1	15µM*	5%	-12	16µM*	0	-8
COc1cc(CCC(=O)Nc2ccc(C)c(S(=O)(=O)N(C)C)c2)cc(OC)c1OC	21µM*	4%	5	15µM*	-2	0
Cc1ccc(NC2=C(Cl)C(=O)c3ccccc3C2=O)cc1	13µM*	3%	-14	8.2µM*	-10	11
CC(=O)c1ccc(NC(=S)N2CCC(Cc3ccccc3)CC2)cc1	?	4%	-79*	-21%	-22	-16
CCCOc1c(Br)cc(C(N)=O)cc1OCC	?	6%	18	23µM*	2	-16
Cc1ccc(C)c(NC(=O)CN(C)C(=O)c2oc3c(Cl)cccc3c2C)c1	?	-7%[0.505 µM]	18	?	-6	1
O=C(/C=C\c1cccs1)c1c(O)ccc2ccc(=O)oc12	?	0%	-83*	?	4	9
CC(=O)c1c(C)[nH]c(C2=NNC(=NC(C)(C)C)SC2)c1C	-13%	8%	-21	17%	-1	3
